# An excerpt weighted towards active compounds, which were near 6.9% of everything screened.
# HCV NS3h FP: HCV NS3 helicase inhibitors, primary screen, biochemical, fluorescence polarization, ChemBridge library; Hepatitis C virus NS3 helicase; NS3h Cy5-dT15 DNA binding; 16,000 tested, 1.6% active; inhibition, % at 100 µM;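 active means inhibition above the average over every tested compound plus 3 SD, cut at about 40% in these data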
# Cy5 interf NS3h: Cy5 fluorescence quenchers or enhancers, artefact control for HCV NS3 helicase inhibitor project, biochemical, ChemBridge library, Cy5 readout | Cy5-dT15 DNA with NS3h, fluorescence interference; actives lie on both sides; signal over control mean, under 1 quenches | fluorescence interference ratio at 100 µM | 16,000 tested, 6% active | AID 720488, 2013;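 active means compound fluorescence over control fluorescence at most 0.8, a quencher, or at least a set upper limit, an enhancer; inactive means ratio between 0.8 and the set upper limit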
# An asterisk follows results filed as active.
SMILES,HCV NS3h FP,Cy5 interf NS3h
CC(C)(C)C(=O)NC(NC(=S)Nc1ccccc1)C(Cl)(Cl)Cl (stereo not given),1.0,0.984
Cc1ccc(N2C(=O)CC(N3CCOCC3)C2=O)cc1 (stereo not given),1.0,1.05
Cc1cc(OCC(=O)OC(C)C)c2c(-c3ccccc3)cc(=O)oc2c1,10.9,1.11
O=C(c1nn2c(c1Cl)NC(c1cccs1)CC2C(F)(F)F)N1CCOCC1 (stereo not given),1.2,0.67*
COc1ccc(N2C(=O)c3ccc(OCCOc4ccc5c(c4)C(=O)N(c4ccc(OC)cc4)C5=O)cc3C2=O)cc1,2.2,0.643*
CCOC(=O)c1c(NC(=O)COc2c(C)cc(C)cc2C)sc(C(=O)Nc2ccccc2)c1C,3.2,0.963
N#Cc1cn(-c2ccccc2)nc1-c1ccc(Br)cc1,11.6,1.1
CC(=O)Nc1ccc(NC(=O)c2ccccc2OC(F)F)cc1,5.9,0.766*
O=C(Nc1ccncc1)Nc1ccccn1,4.7,1.01
C=CCN1C(=O)NC(=O)/C(=C\c2ccc(OCc3ccccc3Cl)c(OC)c2)C1=O,8.8,1.22*
COC(=O)CNC(=O)c1cccc([N+](=O)[O-])c1,2.5,1.09
O=C1NN(c2ccccc2)C(=O)/C1=C/c1cc([N+](=O)[O-])c(Cl)cc1Cl,38.6,0.893
Cc1oc2c(CN(CC(C)C)CC(C)C)c(O)ccc2c(=O)c1-c1nc2ccccc2s1,4.3,0.985
CC1=NN(c2ccc(C)c(Cl)c2)C(=O)C1,-8.6,0.718*
COc1cc([N+](=O)[O-])ccc1N1C(=O)C2C3C=CC(C4CC34)C2C1=O (stereo not given),8.7,0.749*
O=C(NCc1ccc(Cl)cc1)c1ccc(I)cc1,20.8,0.976
COc1ccc(CCNc2cc(N3CCN(C(=O)c4ccc(Cl)cc4)CC3)ccc2[N+](=O)[O-])cc1OC,-1.8,1.06
COc1cccc(NC(=O)/C(=C/c2ccc(C)o2)NC(=O)c2ccccc2)c1,15.0,0.711*
CC(=O)CC(C)(C)Nc1ccccc1,5.9,0.745*
Nc1ccc(S(=O)(=O)N2CCCCCC2)cc1,1.7,0.745*
Nc1nnnn1/N=C\c1ccc(OCc2ccccc2)cc1,-5.4,1.06
CCc1ccccc1NC1=C(Cl)C(=O)N(c2ccc(OC)cc2)C1=O,-1.3,0.972
Cc1ccc(C)c(Nc2nc3c(s2)CCCC3)c1,15.5,0.782*
CC(C)(C)NC(=O)/C(=C\c1cccs1)NC(=O)c1ccccc1,3.2,1
Cc1ccc(C)c(NC(=O)CC(C)c2ccccc2)c1 (stereo not given),1.7,0.841
SMILES,HCV NS3h FP,Cy5 interf NS3h
O=C(CSc1cc(Cl)ccc1Cl)Nc1cccc(C(F)(F)F)c1,-4.2,0.895
COc1ccccc1C(=O)Nc1ccc(Br)cc1,0.4,0.913
Cc1cc(Cl)ccc1OCC(=O)Nc1ccc(F)c([N+](=O)[O-])c1,11.4,0.908
O=C(COc1cccc2ccccc12)NCCO,15.0,0.736*
Oc1ccc(Br)cc1CN1CCN(Cc2cccc3ccccc23)CC1,-8.5,0.93
Cc1ccccc1NC(=O)c1c(NC(=O)C(Cl)(Cl)Cl)sc2c1CCC2,13.0,0.681*
CC(C)CNC(=O)/C(=C/c1ccc(F)cc1)NC(=O)c1ccccc1,11.6,0.947
Cc1ccc(-c2cc(NC(=O)c3ccc(Cl)cc3Cl)n[nH]2)cc1,-3.4,0.817
O=C1/C(=C/c2ccc([N+](=O)[O-])cc2)NC(=S)N1c1ccccc1,7.7,0.894
CCCc1noc(-c2ccc(C(C)(C)C)cc2)n1,6.8,0.714*
Cc1cc(C)nc(N=C(N)Nc2ccc(OCCc3ccccc3)cc2)n1,6.4,1.16
Cc1ccc(NC(=O)c2ccc(Oc3ccc([N+](=O)[O-])cc3)cc2)cc1C,5.0,0.947
O=C(CSc1ncc(-c2ccccc2)[nH]1)Nc1ccc(F)cc1,-2.4,0.782*
COc1cc(C2C3=C(CC(C)(C)CC3=O)OC3=C2C(=O)CC(C)(C)C3)ccc1OCc1ccc([N+](=O)[O-])cc1,9.7,0.804*
COc1ccccc1N(CC(=O)Nc1ccc2ccccc2c1)S(=O)(=O)c1ccccc1,14.0,0.999
COc1ccc(/C=C2/N=C(c3sc4ccccc4c3Cl)OC2=O)cc1OC,0.3,0.992
CCC(=O)Oc1cc2oc(CC)c(-c3nc(C)cs3)c(=O)c2cc1CC,18.1,0.914
O=C(/C=C/c1ccccc1)NC(=S)Nc1ccc2ccccc2c1,5.3,1.08
O=c1[nH]c(=O)n(Cc2ccc(F)cc2)c(O)c1C=C1C=Nc2ccccc21,-44.5,0.801*
CCCc1noc(-c2ccccc2Cl)n1,2.2,0.763*
O=C(O)c1ccc(S(=O)(=O)c2ccc3c(c2)C(=O)N(c2ccc(Sc4ccc([N+](=O)[O-])cc4)cc2)C3=O)cc1,16.3,1.07
CCOC(=O)c1c(NC(=O)c2cncc(Br)c2)sc(C)c1C,16.6,0.972
Cc1cccc(OCC(=O)Nc2ccc3c(c2)OCO3)c1C,12.6,0.948
O=C(NC[n+]1ccccc1)c1ccc(Cl)cc1,3.4,1.2*
COc1ccc(C2NC(c3ccc(OC)cc3)C3CCCC2C3=O)cc1 (stereo not given),5.8,1.02
SMILES,HCV NS3h FP,Cy5 interf NS3h
CS(=O)(=O)N1CCN(Cc2ccccc2Cl)CC1,1.2,0.606*
O=C1CCSc2nc(-c3cccc([N+](=O)[O-])c3)nn21,-5.7,0.995
O=C(Nc1ccc(Cl)cc1)c1cc2ccccc2cc1O,4.6,0.981
Cc1ccc(-n2nc3cc(C)c(NC(=O)/C=C\c4ccco4)cc3n2)cc1,-6.5,0.967
COc1ccc(Cl)cc1NC(=O)C1=C(C)NC(=O)NC1c1ccccc1F (stereo not given),-0.7,1.05
COc1ccc(C2=C/C(=C/c3cccs3)C(=O)O2)cc1,27.2,1.05
CC(NC(=O)C12CC3CC(CC(C3)C1)C2)C(=O)Nc1ccc(S(=O)(=O)Nc2nccs2)cc1 (stereo not given),1.8,0.99
COc1cc(NC(=O)COc2cccc3ccccc23)cc(OC)c1,7.0,0.991
N/C(=N/OC(=O)c1ccccc1F)c1ccc([N+](=O)[O-])cc1,-6.5,0.779*
COc1ccc(C2N(Cc3ccccc3)CCN2Cc2ccccc2)cc1OC,11.5,0.907
NC(=O)c1nn2c(c1Cl)NC(c1cccs1)CC2C(F)(F)F (stereo not given),0.3,0.671*
CCOc1ccc(NC(=O)CN(c2cc(OC)ccc2OC)S(C)(=O)=O)cc1,2.0,1.03
O=c1cc(-c2ccccc2)c2cc(Cl)ccc2[nH]1,-13.0,1.08
COc1ccc(/C=C2\C(=O)N(c3nc(-c4ccc(C)cc4)cs3)N=C2C)cc1,20.7,0.698*
COc1ccc(OC)c(/C=N\n2nnnc2N)c1,6.1,0.989
